SMILES strings stand for the structures. Compounds without any hit were thinned out: in the full panel of roughly 83,000, 20% have a hit.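 Each cell line was grown in a 96-well plate and treated with one concentration of compound for 48 hours. Values below 10 were considered active.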 A number with no mark means an inactive call. Active and inactive are the calls of the source.

Assay in all cases: NCI-60 one-dose screen, 48 h (100 = growth as untreated, 0 = no growth, -100 = all killed)
Details in all cases: 10 µM unless noted

For test [1], the system named is SK-MEL-2 melanoma.
Test [2] concerns SN12C renal.
In test [3] the test system is UO-31 renal.
Test [4] concerns TK-10 renal.
The subject of test [5] is ACHN renal.
The test system of test [6] is CAKI-1 renal.
In test [7] the test system is A498 renal.
The subject of test [8] is CCRF-CEM leukemia.
Test [9] concerns MOLT-4 leukemia.
For test [10], the system named is SR leukemia.
The test system of test [11] is RPMI-8226 leukemia.
The subject of test [12] is OVCAR-8 ovarian.
Test [13] deals with OVCAR-5 ovarian.
Test [14] deals with OVCAR-4 ovarian.
Test [15] concerns SK-OV-3 ovarian.
The test system of test [16] is IGROV1 ovarian.
Test [17] relates to OVCAR-3 ovarian.
Test [18] deals with HS 578T breast.
Test [19] concerns NCI/ADR-RES ovarian.
In test [20] the test system is EKVX NSCLC.

As for `CC(C)C[C@H](NC(=O)/C=C/Cn1ccc2ccccc2c1=O)B(O)O`, the growth is 24% in test [1]; 54.7% in test [2]; 48.9% in [3]; 2.1% (active) in test [4]; 31.7% in test [5]; 45.3% in [6]. In addition, the growth in test [7] is -3.46% (active); in [8], 12.2%; in test [9], 1.78% (active); in [10], 9.14% (active); in test [11], 11.1%; in [12] it was 86.8%. The growth in test [13] was 47.2%; in test [14], 89.3%; in test [15], 69.2%; in test [16], 77%; in [17], 0.848% (active); in test [18] it was 43.8%. Moreover, in test [19], the growth is 106%.

As to `Nc1ncnc2c1CN(Cc1ccccc1)CC2`, the growth is 103% in [1]; 110% in test [20]; 76.2% in [3]; 108% in test [4]; 102% in test [6]; 120% in test [7]. For the same compound, the growth in [8] is 95.5%; in test [9], 102%; in test [10], 94.6%; in test [12], 106%; in [13] it was 114%; in [14], 102%. Also, the growth in test [15] is 103%; in [16] it was 118%; in test [17], 129%; in test [18] it was 119%; in test [19], 104%.

For the compound `Cc1nn2c(/C=C3/C(=O)Nc4cc(Cl)ccc43)c(-c3ccccc3)nc2s1`, the growth in [1] was 0.603% (active); in test [2] it was -1.6% (active); in [3], -72.3% (active); in test [4] it was -55.3% (active); in test [5], -26.5% (active); in test [6] it was -50.4% (active). The growth in [7] was 80.2%; in [8], -14% (active); in test [9], 13.1%; in test [10] it was 15.1%; in test [11], -19.6% (active); in test [12], -25.2% (active). Also, the growth in [13] is 52.8%; in test [14] it was -85.6% (active); in test [15], 73.6%; in test [16], -23.5% (active); in test [17], -71.6% (active); in test [18], -0.41% (active). Further, the growth in test [19] is 24.2%.

As to `COc1cc(-c2nc3sc4c(c3c(=O)[nH]2)CCCCCC4)cc(OC)c1OC`, the growth in test [1] is 16.4%; in [2] it was 22.1%; in test [3], 27.8%; in test [4], 47.6%; in test [5], 44.5%; in [6], 19.9%. For the same compound, the growth in [7] was -12.3% (active); in test [8], 14.3%; in test [9], 14.6%; in test [10] it was 15.5%; in test [11] it was 7.95% (active); in test [12] it was 25.2%. The growth in test [13] was 37.8%; in test [14] it was 61.6%; in test [15], 14.2%; in test [16] it was 34.5%; in [17] it was -3.03% (active); in [18] it was 5.2% (active). Also, in test [19], the growth is -6.9% (active).

Regarding `Cc1ccc(C2=NNC(c3sc(Cl)nc3Cl)C2)cc1` (configuration not stated), the growth in test [1] is 89.3%; in test [2] it was 40.8%; in test [3], 78.3%; in test [4], 133%; in test [5], 112%; in [6] it was 96.6%. Further, the growth in [7] is 97.2%; in test [8], 18%; in test [9], 8.29% (active); in test [10], 3.24% (active); in [11], 97.9%; in test [12] it was 100%. The growth was 116% in [13]; 84.7% in test [14]; 88.4% in test [15]; 80.6% in [16]; 101% in test [17]; 116% in test [18]. Also, in test [19], the growth was 94.5%.

In the case of `COc1ccc2c(c1)sc1nc(-c3ccc(N(C)C)cc3)cn12`, the growth in test [1] is 88.6%; in [20], 101%; in test [2] it was 123%; in test [5], 135%; in [6] it was 86.2%; in [7] it was 111%. Also, the growth in test [8] is 71.2%; in [9] it was 76.7%; in test [11] it was 33%; in test [12], 95.2%; in test [13], 98.8%; in test [14] it was 97.8%. Also, the growth is 82.6% in [15], 15.8% in test [16], 88.5% in [17] and 122% in [18].

For the compound `Nc1ccccc1C#Cc1ccccc1C#Cc1ccc(OCCCCCCOc2ccc(C#Cc3ccccc3C#Cc3ccccc3N)cc2)cc1`, the growth in [1] is 103%; in test [20], 89.3%; in test [2], 99.4%; in test [5], 102%; in test [6], 91.6%; in [7], 116%. In addition, the growth in test [8] was -59.7% (active); in test [9], 103%; in test [10] it was 94.7%; in test [11] it was 94%; in test [12], 95.6%; in test [13], 90.7%. Moreover, the growth in test [14] was 105%; in [15], 92.5%; in test [16] it was -7.54% (active); in test [17], 109%; in test [18], 113%; in test [19] it was 93%.

On to `N#Cc1c(NC(=O)c2ccco2)[n+]([O-])c2ccccc2[n+]1[O-]`, for which the growth in test [1] is 92.9%; in test [20] it was 98.7%; in test [2] it was 93.4%; in test [4], 133%; in test [6] it was 110%; in test [7], 117%. Also, the growth in [9] is 85.3%; in test [11], 447%; in [12], 90.3%; in test [13], 89.7%; in [14], 109%; in [15] it was 110%. The growth in [16] was -49.8% (active); in test [17], 115%; in [18] it was 98%; in test [19] it was 116%.

For the compound `O=c1sc2ncnc3ncn1c32`, the growth in [1] was 81.9%; in test [2], 85%; in [3], 52.6%; in test [4], 26.9%; in [5], 80.3%; in test [6] it was 43.1%. The growth in test [7] is 101%; in test [8], 54.8%; in test [9] it was 35.9%; in [10] it was 33.2%; in test [11], 25.6%; in [12] it was 78.3%. The growth in test [13] was 65.3%; in [14], 48.7%; in test [15] it was 22.8%; in test [16] it was 96%; in test [17] it was 17.6%; in test [18] it was 72.7%. Also, the growth in [19] was 70.1%.
